PubChem BioAssay (NCI)
Compounds without any hit were thinned out: in the full panel of roughly 83,000, 20% have a hit.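 Compound tested at a single concentration for 48 hours in 96-well plates; a percent growth value below 10 was scored as active.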 Calls of active or inactive are those of the source.

Experiments:
Test in all cases: NCI-60 one-dose screen, 48 h (100 = growth as untreated, 0 = no growth, -100 = all killed)
Conditions in all cases: 10 µM unless noted
SR leukemia = tested on: SR leukemia
RPMI-8226 leukemia = tested on: RPMI-8226 leukemia
OVCAR-8 ovarian = tested on: OVCAR-8 ovarian
OVCAR-4 ovarian = tested on: OVCAR-4 ovarian
SK-OV-3 ovarian = tested on: SK-OV-3 ovarian
IGROV1 ovarian = tested on: IGROV1 ovarian
OVCAR-3 ovarian = tested on: OVCAR-3 ovarian
HS 578T breast = tested on: HS 578T breast
NCI/ADR-RES ovarian = tested on: NCI/ADR-RES ovarian
T-47D breast = tested on: T-47D breast
BT-549 breast = tested on: BT-549 breast
MDA-MB-435 melanoma = tested on: MDA-MB-435 melanoma
MCF7 breast = tested on: MCF7 breast
HCT-116 colon = tested on: HCT-116 colon
HCC-2998 colon = tested on: HCC-2998 colon
KM12 colon = tested on: KM12 colon
SW-620 colon = tested on: SW-620 colon
OVCAR-5 ovarian = tested on: OVCAR-5 ovarian

Measured: growth

O=c1c(Cc2ccc(F)cc2)cc(-c2ccccc2)nn1C/C(=N/O)c1ccccc1
inactive: SR leukemia 30.3% | RPMI-8226 leukemia 25.6% | OVCAR-8 ovarian 43.7% | OVCAR-4 ovarian 41.5% | SK-OV-3 ovarian 74.7% | IGROV1 ovarian 47.3% | OVCAR-3 ovarian 49.5% | HS 578T breast 73.8% | NCI/ADR-RES ovarian 34.7% | T-47D breast 11.8% | BT-549 breast 48.4% | MDA-MB-435 melanoma 48.8% | MCF7 breast 26.2% | HCT-116 colon 35.1% | HCC-2998 colon 61.3% | KM12 colon 34.7%

c1ccc(Cn2cc3c(c2)-c2nc(Nc4ccccc4)ncc2CC3)cc1
inactive: SR leukemia 114% [100 µM] | RPMI-8226 leukemia 88.2% [100 µM] | OVCAR-8 ovarian 67.5% [100 µM] | OVCAR-4 ovarian 63.3% [100 µM] | SK-OV-3 ovarian 63.1% [100 µM] | IGROV1 ovarian 62.9% [100 µM] | OVCAR-3 ovarian 85.9% [100 µM] | NCI/ADR-RES ovarian 83.9% [100 µM] | T-47D breast 74.3% [100 µM] | BT-549 breast 87.6% [100 µM] | MDA-MB-435 melanoma 96% [100 µM] | SW-620 colon 92% [100 µM] | MCF7 breast 70.5% [100 µM] | HCT-116 colon 80.6% [100 µM] | HCC-2998 colon 99.9% [100 µM] | KM12 colon 87% [100 µM]

CCOC(=O)C1=C(c2ccccc2)N=C2N(c3ccccc3)N=C(C(C)=O)N2C1c1ccc(Br)cc1 (stereo unspecified)
inactive: SR leukemia 81.8% | RPMI-8226 leukemia 77.8% | OVCAR-8 ovarian 93.9% | OVCAR-4 ovarian 104% | SK-OV-3 ovarian 112% | IGROV1 ovarian 88% | OVCAR-3 ovarian 102% | HS 578T breast 83.2% | NCI/ADR-RES ovarian 103% | T-47D breast 79.8% | BT-549 breast 98.3% | MDA-MB-435 melanoma 101% | SW-620 colon 97% | MCF7 breast 89.2% | HCT-116 colon 84.7% | HCC-2998 colon 103% | KM12 colon 94.9%

Fc1ccc(/C=C/c2cc(/C=C/c3ccc(F)cc3)n(-c3cc(F)cc(F)c3)n2)cc1
inactive: SR leukemia 87.5% | RPMI-8226 leukemia 73.8% | OVCAR-8 ovarian 112% | OVCAR-5 ovarian 95.2% | OVCAR-4 ovarian 107% | SK-OV-3 ovarian 97.4% | IGROV1 ovarian 90.3% | OVCAR-3 ovarian 108% | NCI/ADR-RES ovarian 101% | T-47D breast 80.2% | BT-549 breast 97.6% | MDA-MB-435 melanoma 103% | SW-620 colon 104% | MCF7 breast 89% | HCT-116 colon 84.5% | KM12 colon 105%

COc1ccc(C(c2cc(OC)c(OC)c(OC)c2)n2cncn2)cc1O (stereo unspecified)
active: SR leukemia 7.03% | OVCAR-3 ovarian 1.74% | NCI/ADR-RES ovarian 1.8% | MDA-MB-435 melanoma -46.2% | HCT-116 colon 7.25%
inactive: RPMI-8226 leukemia 20.7% | OVCAR-8 ovarian 13.4% | OVCAR-4 ovarian 72.1% | SK-OV-3 ovarian 20.3% | IGROV1 ovarian 49.2% | HS 578T breast 31.3% | T-47D breast 35% | BT-549 breast 11.3% | SW-620 colon 29.1% | MCF7 breast 17.9% | HCC-2998 colon 25.3% | KM12 colon 21.8%

CN(C)CC1C(=O)O[C@H]2[C@H]1CC/C(COC(=O)NCc1ccc(Cn3c(=O)sn(CCCI)c3=O)cc1)=C\CC[C@@]1(C)O[C@@H]21 (stereo partly specified)
active: SR leukemia -28.6% | RPMI-8226 leukemia -29.7% | OVCAR-8 ovarian -68.2% | OVCAR-4 ovarian 6.44% | IGROV1 ovarian -81.8% | OVCAR-3 ovarian -96.4% | T-47D breast -55.5% | MCF7 breast -55.4%
inactive: SK-OV-3 ovarian 99.5% | HS 578T breast 82.5% | NCI/ADR-RES ovarian 98.8% | BT-549 breast 50.1% | MDA-MB-435 melanoma 20.5% | KM12 colon 105%

COC1CC(O)C2=C(CC3C(/C(C)=C\CC=C(C)C)CCC3(C)O2)C1=O (stereo unspecified)
inactive: SR leukemia 86.4% | RPMI-8226 leukemia 93.6% | OVCAR-8 ovarian 99.9% | OVCAR-4 ovarian 113% | SK-OV-3 ovarian 107% | IGROV1 ovarian 110% | OVCAR-3 ovarian 109% | HS 578T breast 98.6% | NCI/ADR-RES ovarian 103% | T-47D breast 94.9% | BT-549 breast 107% | MDA-MB-435 melanoma 109% | SW-620 colon 104% | MCF7 breast 99.4% | HCT-116 colon 98.9% | HCC-2998 colon 105% | KM12 colon 107%

CCOC(=O)CC1CSC(N/N=C/c2ccc(O)cc2)=N1 (stereo unspecified)
inactive: SR leukemia 98.5% | RPMI-8226 leukemia 104% | OVCAR-8 ovarian 103% | OVCAR-4 ovarian 108% | SK-OV-3 ovarian 88.8% | IGROV1 ovarian 97.3% | OVCAR-3 ovarian 110% | NCI/ADR-RES ovarian 108% | T-47D breast 93.2% | BT-549 breast 100% | MDA-MB-435 melanoma 103% | SW-620 colon 98.1% | MCF7 breast 91% | HCT-116 colon 81.1% | HCC-2998 colon 97.4% | KM12 colon 100%

CCCn1cnc2c(c1=N)C(c1ccc(Cl)cc1)c1sc3c(F)cccc3c1O2 (stereo unspecified)
active: HCC-2998 colon -20%
inactive: SR leukemia 24.7% | RPMI-8226 leukemia 29.6% | OVCAR-8 ovarian 86.4% | OVCAR-4 ovarian 66.2% | SK-OV-3 ovarian 102% | IGROV1 ovarian 59.5% | OVCAR-3 ovarian 81.4% | HS 578T breast 91.2% | NCI/ADR-RES ovarian 80.7% | T-47D breast 64.6% | BT-549 breast 105% | MDA-MB-435 melanoma 77.7% | SW-620 colon 55.5% | MCF7 breast 32.3% | HCT-116 colon 57.8% | KM12 colon 66.6%

CCN(CC)CCCNC(=O)c1c2c(n3ccccc13)C(=O)c1ncccc1C2=O
inactive: HS 578T breast 37.5%
active: SR leukemia -22.6% | RPMI-8226 leukemia -23.8% | OVCAR-8 ovarian -56.1% | OVCAR-4 ovarian -83.4% | SK-OV-3 ovarian -41.4% | IGROV1 ovarian -40.3% | OVCAR-3 ovarian -39.5% | NCI/ADR-RES ovarian 3.02% | T-47D breast -64.4% | BT-549 breast -6.67% | MDA-MB-435 melanoma -58.7% | SW-620 colon -47% | MCF7 breast -52.9% | HCT-116 colon -70.5% | HCC-2998 colon -72.5% | KM12 colon -13.2%

CC(Cc1cccc2ccccc12)C(N)=O (stereo unspecified)
inactive: SR leukemia 101% | RPMI-8226 leukemia 102% | OVCAR-8 ovarian 108% | OVCAR-5 ovarian 94.9% | OVCAR-4 ovarian 107% | SK-OV-3 ovarian 102% | IGROV1 ovarian 96.8% | OVCAR-3 ovarian 113% | NCI/ADR-RES ovarian 110% | T-47D breast 105% | BT-549 breast 105% | MDA-MB-435 melanoma 98.9% | SW-620 colon 108% | MCF7 breast 93% | HCT-116 colon 106% | KM12 colon 110%

CC(=O)[C@H]1CC[C@]2(C)[C@@H]1CC[C@@H]1[C@@]3(C)C/C(=C/c4cccnc4)C(=O)C(C)(C)[C@@H]3CC[C@]12C
active: RPMI-8226 leukemia 8.88%
inactive: SR leukemia 40.9% | OVCAR-8 ovarian 27.1% | OVCAR-5 ovarian 132% | OVCAR-4 ovarian 43.6% | SK-OV-3 ovarian 87.2% | IGROV1 ovarian 93.4% | OVCAR-3 ovarian 47.4% | NCI/ADR-RES ovarian 67.2% | T-47D breast 13.6% | BT-549 breast 50.6% | MDA-MB-435 melanoma 75.1% | SW-620 colon 61.9% | MCF7 breast 34.8% | HCC-2998 colon 99.9% | KM12 colon 49.1%

CCOc1ccccc1NC(=O)CCC(=O)OC
inactive: SR leukemia 97.8% | RPMI-8226 leukemia 104% | OVCAR-8 ovarian 119% | OVCAR-4 ovarian 95.4% | SK-OV-3 ovarian 103% | IGROV1 ovarian 100% | OVCAR-3 ovarian 108% | HS 578T breast 106% | NCI/ADR-RES ovarian 113% | T-47D breast 88.7% | BT-549 breast 106% | MDA-MB-435 melanoma 102% | SW-620 colon 104% | MCF7 breast 90.4% | HCT-116 colon 97.5% | HCC-2998 colon 99.5% | KM12 colon 100%

O=C(CSc1nnc(-c2ccc(Cl)c(Cl)c2)n1-c1ccccc1)Nc1ccc(C(=O)/C=C/c2ccc(Cl)cc2)cc1
active: RPMI-8226 leukemia -11.4% | HCT-116 colon 6.82%
inactive: SR leukemia 76.6% | OVCAR-8 ovarian 87.9% | OVCAR-4 ovarian 94.4% | SK-OV-3 ovarian 87.9% | IGROV1 ovarian 89.2% | OVCAR-3 ovarian 95.5% | HS 578T breast 90.7% | NCI/ADR-RES ovarian 95.3% | T-47D breast 81.8% | BT-549 breast 77.5% | MDA-MB-435 melanoma 94.3% | SW-620 colon 94.4% | MCF7 breast 68.1% | HCC-2998 colon 110% | KM12 colon 99.3%

CCN1C(=O)N(CC)C2C1NN=c1s/c(=C3\C(=O)N(C)c4ccccc43)c(=O)n12 (stereo unspecified)
inactive: SR leukemia 19.3% | RPMI-8226 leukemia 62.1% | OVCAR-8 ovarian 37.6% | OVCAR-5 ovarian 48.9% | OVCAR-4 ovarian 52% | SK-OV-3 ovarian 72.5% | IGROV1 ovarian 37.4% | T-47D breast 18.5% | BT-549 breast 55.8% | MCF7 breast 24.9% | HCC-2998 colon 22.1% | KM12 colon 20.9%
active: OVCAR-3 ovarian -14.1% | NCI/ADR-RES ovarian 9.37% | MDA-MB-435 melanoma -34.4% | HCT-116 colon 8.97%

CSc1nn2c(-c3cc4cc(Br)ccc4oc3=O)ccnc2c1C#N
inactive: SR leukemia 94.7% | RPMI-8226 leukemia 103% | OVCAR-8 ovarian 104% | OVCAR-4 ovarian 101% | SK-OV-3 ovarian 105% | IGROV1 ovarian 97.2% | OVCAR-3 ovarian 114% | HS 578T breast 109% | NCI/ADR-RES ovarian 110% | T-47D breast 99.7% | BT-549 breast 105% | MDA-MB-435 melanoma 101% | SW-620 colon 103% | MCF7 breast 94.9% | HCT-116 colon 94.3% | HCC-2998 colon 102% | KM12 colon 107%

COC(=O)c1cc(-c2ccc(OC)c(OC)c2)[nH]c1N/N=C/c1c(Cl)cccc1Cl
inactive: SR leukemia 12.1% | RPMI-8226 leukemia 24.1% | OVCAR-8 ovarian 41.1% | OVCAR-5 ovarian 49.4% | OVCAR-4 ovarian 69.3% | SK-OV-3 ovarian 42.2% | IGROV1 ovarian 42.4% | NCI/ADR-RES ovarian 26.8% | T-47D breast 40.9% | BT-549 breast 37.7% | SW-620 colon 21.3% | MCF7 breast 14.6% | HCT-116 colon 14.5% | HCC-2998 colon 53.2% | KM12 colon 28.7%
active: OVCAR-3 ovarian -19.2% | MDA-MB-435 melanoma -18.3%

Cc1cccc(C)c1NC(=O)Nc1ccccc1
inactive: SR leukemia 68.6% | RPMI-8226 leukemia 96.1% | OVCAR-8 ovarian 85.1% | OVCAR-4 ovarian 76.6% | SK-OV-3 ovarian 102% | IGROV1 ovarian 71% | OVCAR-3 ovarian 115% | HS 578T breast 128% | NCI/ADR-RES ovarian 97.1% | T-47D breast 109% | BT-549 breast 116% | MDA-MB-435 melanoma 105% | SW-620 colon 54.1% | MCF7 breast 53.4% | HCT-116 colon 61.9% | HCC-2998 colon 99.6% | KM12 colon 102%
